Screening data as filed in PubChem BioAssay.
An excerpt weighted towards active compounds, which were near 3.5% of everything screened.
GPR151 activ: activators of human GPR151; 650,000 compounds, 1% hits; AID 1508602; PathHunter beta-arrestin GPR151 cells, luminescence; activation, % at 11.2 µM; Q8TDV0; in the data active means activation above about 4.9%
Target sequence (Q8TDV0 whole entry, looked up): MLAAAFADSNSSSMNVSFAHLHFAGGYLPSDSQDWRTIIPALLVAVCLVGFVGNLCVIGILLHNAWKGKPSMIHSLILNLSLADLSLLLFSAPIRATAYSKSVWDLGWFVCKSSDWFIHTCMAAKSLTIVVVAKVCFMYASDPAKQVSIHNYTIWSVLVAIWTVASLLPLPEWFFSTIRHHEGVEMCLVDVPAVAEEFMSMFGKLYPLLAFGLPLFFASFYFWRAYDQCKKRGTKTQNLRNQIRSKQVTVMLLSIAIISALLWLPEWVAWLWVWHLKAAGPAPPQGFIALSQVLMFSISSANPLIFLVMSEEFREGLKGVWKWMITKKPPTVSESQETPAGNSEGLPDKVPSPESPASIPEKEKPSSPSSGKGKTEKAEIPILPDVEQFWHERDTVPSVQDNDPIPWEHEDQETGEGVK
FBW7 act: activators of human E3 ligase FBW7; normalized activity (activation), % at 26.1 µM; AID 1259310; 650,000 compounds, 0.13% hits; AlphaScreen FBW7–phospho-cyclin E peptide binding, activator screen; Q969H0; in the data active means normalized activity above about 1.9%;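 further: purified mutant Fbw7 with reduced substrate affinity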
TEAD-YAP inh: TEAD-YAP interaction inhibition | inhibition, % at 9.12 µM | AID 1259422 | 640,000 compounds, 1.4% hits | HEK-TIYL cells, TEAD-Gal4/YAP UAS-luciferase luminescence; in the data active means inhibition above about 32%
MITF inh: human MITF inhibition, primary screen; 650,000 compounds, 0.91% hits; AlphaScreen MITF homodimerization, bead proximity signal; O75030; AID 1259374; inhibition, % at 2.6 µM; in the data active means inhibition above about 50%
MITF confirm: confirmation of human MITF inhibitors | shares compounds with MITF inh | AlphaScreen MITF homodimerization, biotin/His-MITF beads | inhibition, % at 2.6 µM | 4,700 compounds, 16% hits;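 active means inhibition above a cutoff derived from the DMSO control wells, cut at about 28% in these data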;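 further: inhibitors lower the bead chemiluminescence by keeping MITF from dimerizing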
AlphaScreen DR: AlphaScreen optical interference, dose response counter-screen. IC50, µM. 480 compounds, 6% hits. AlphaScreen optical interference counterscreen, cell-free. shares compounds with MITF inh. AID 1259373; call rule not given here
AlphaScreen intf2: optically interferes with AlphaScreen signal; shares compounds with MITF inh; LysRS AlphaScreen counterscreen, signal interference, triplicate; inhibition, % at 2.6 µM; 4,700 compounds, 7.6% hits;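 active means inhibition above a cutoff derived from the DMSO control wells, cut at about 30% in these data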
Large screens that a line does not name were inactive (follow-up assays come after a bar, where shown).

CN(CCc1ccccn1)C(=O)c1cccc(F)c1	MITF inh 105 | MITF confirm inactive | AlphaScreen intf2 inactive
CCCOc1ccc(N)cc1N	MITF inh 57 | MITF confirm 110 | AlphaScreen DR inactive | AlphaScreen intf2 inactive
CC(=O)Nc1sc(Cc2ccc3c(c2)OCO3)c(C)c1C(N)=O	none
CC(=O)Nc1cccc(NC(=O)c2ccc([N+](=O)[O-])cc2Cl)c1	none
Cc1cc(NCCc2ccccc2)nc(-c2ccccc2O)n1	MITF inh 82.4 | MITF confirm inactive | AlphaScreen intf2 inactive
c1csc(C2=NNC(c3ccncc3)=Nc3ccccc32)c1	MITF inh 71 | MITF confirm inactive | AlphaScreen intf2 inactive
CCOc1ccc(OCc2ccc(C(=O)O)cc2)cc1	none
CSc1ccc(-c2nc(O)c3c4ccccc4c(=O)[nH]n23)cc1	none
O=C(CNCc1ccc(Cl)cc1)Nc1ccccc1N1CCOCC1	MITF inh 61 | MITF confirm inactive | AlphaScreen intf2 inactive
Cc1cc([N+](=O)[O-])ccc1NC(=O)COc1ccc(Cl)cc1	none
NC(=O)C1CCN(c2ncnc3c2c(-c2ccccc2)cn3-c2ccc(F)cc2)CC1	none
CS(=O)(=O)N1CCN(Cc2ccncc2)CC1	MITF inh 78.5 | MITF confirm inactive | AlphaScreen intf2 inactive
CCN1CCN(CCCCOc2cccc3ccccc23)CC1	none
Cc1c(C(=O)NCCC2=CCCCC2)sc2ncn(CC(=O)Nc3cccc(C(F)(F)F)c3)c(=O)c12	none
O=c1cc(CSc2nnnn2-c2ccc(O)cc2)nc2sc3ccccc3n12	none
COc1ccccc1N1CCN(C(=S)NCCN(C)C)CC1	MITF inh 77 | MITF confirm inactive | AlphaScreen intf2 inactive
COc1ccc(Br)cc1C(=O)Nc1ccc(-c2nn3c(C)nnc3s2)cc1	none
COc1ccc(OC)c(CN2CCN(Cc3ccccc3C(F)(F)F)CC2)c1	MITF inh 71 | MITF confirm inactive | AlphaScreen intf2 inactive
COc1ccc(Cn2c(CCC(=O)Nc3cc(OC)cc(OC)c3)nc3cccnc32)cc1	none
Cc1cc(C)c(C)c(OCCN2CC(C)OC(C)C2)c1 (stereo unspecified)	MITF inh 71 | MITF confirm inactive | AlphaScreen intf2 inactive
COc1ccc(OCCN2CCN(S(=O)(=O)c3ccc4c(c3)OCCO4)CC2)cc1	MITF inh 85 | MITF confirm inactive | AlphaScreen intf2 inactive
Cc1ccc(C(=O)N/C(=C\c2ccc(-c3ccc(Br)cc3)o2)C(=O)NCCc2ccccc2)cc1	none
COc1ccc(CCNC(=O)NC2CC(=O)N(c3cccc(F)c3)C2)cc1 (stereo unspecified)	none
O=C1NC(=O)N(c2ccc(Cl)cc2)C(=O)/C1=C/c1ccc(O)c(Cl)c1	none
C/C=C/c1ccc(OCCOCCNC(C)CC)c(OC)c1 (stereo unspecified)	MITF inh 70 | MITF confirm inactive | AlphaScreen intf2 inactive
COc1ccc(CCNCCN2CCOCC2)cc1	MITF inh 84 | MITF confirm inactive | AlphaScreen intf2 inactive
COc1ccc(OC)c(N2C(N)=C(C#N)C(c3cc(OC)c(OC)c(OC)c3)C3=C2CC(C)(C)CC3=O)c1 (stereo unspecified)	none
CC(=O)CC(O)(c1ccccc1)C(F)(F)C(F)F (stereo unspecified)	none
CN(CCc1ccccn1)C(=O)c1ccccc1	MITF inh 60 | MITF confirm inactive | AlphaScreen intf2 inactive
CCOc1ccc(NC(=O)COC(=O)C2CC(=O)N(c3ccc(C)cc3)C2)cc1 (stereo unspecified)	none
COc1ccc(-c2csc3ncnc(NCCN4CCOCC4)c23)cc1	MITF inh 82 | MITF confirm inactive | AlphaScreen intf2 inactive
CCN(CC)C(=O)C1CCCN(Cc2cccc(F)c2)C1 (stereo unspecified)	MITF inh 57.6 | MITF confirm inactive | AlphaScreen intf2 inactive
COc1ccc(/C=C2\SC(=O)N(CC(=O)Nc3ccc(C)cc3)C2=O)cc1OC	none
COc1cccc(C(=O)N2CCN(Cc3ccccc3Cl)CC2)c1	none
COc1cccc(CN2CCN(C(=O)c3cccc(Cl)c3)CC2)c1	MITF inh 58 | MITF confirm inactive | AlphaScreen intf2 inactive
O=C(c1ccc(=O)oc1)N1CCc2ccccc21	MITF inh 73.6 | MITF confirm 76.0 | AlphaScreen DR inactive | AlphaScreen intf2 inactive
COc1ccc(-c2nnc(SCC(=O)Nc3ccc(Cl)cc3C)o2)cc1	none
Cc1nn(C2CCS(=O)(=O)C2)c(Cl)c1CNCc1ccccc1 (stereo unspecified)	MITF inh 58 | MITF confirm inactive | AlphaScreen intf2 inactive
